Laboratory results as given in paper PMC7826789 (International Journal of Molecular Sciences, 2021).

Key:
PIP5K2B = tested on: T1, PIP5K2B; conditions: Compound Concentration (nM):1000
T1 construct: gene PIP4K2B

PIP5K2C = tested on: T2, PIP5K2C; conditions: Compound Concentration (nM):1000
T2 construct: gene PIP4K2C

PKAC-alpha = tested on: T3, PKAC-alpha; conditions: Compound Concentration (nM):1000
T3 construct: gene PRKACA

PKAC-beta = tested on: T4, PKAC-beta; conditions: Compound Concentration (nM):1000
T4 construct: gene PRKACB

PKMYT1 = conditions: Compound Concentration (nM):1000
PKN1 = conditions: Compound Concentration (nM):1000
PKN2 = conditions: Compound Concentration (nM):1000
PKNB(M.tuberculosis) = conditions: 1 µM
PLK1 = conditions: Compound Concentration (nM):1000
PLK2 = conditions: Compound Concentration (nM):1000
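Further: KINOMEscan scanMAX binding as percent activity remaining versus control; lower means stronger binding.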

SMILES	Percent Control (PIP5K2B) [%]	Percent Control (PIP5K2C) [%]	Percent Control (PKAC-alpha) [%]	Percent Control (PKAC-beta) [%]	Percent Control (PKMYT1) [%]	Percent Control (PKN1) [%]	Percent Control (PKN2) [%]	Percent Control (PKNB(M.tuberculosis)) [%]	Percent Control (PLK1) [%]	Percent Control (PLK2) [%]
Cl.O=C(Nc1ccc(Oc2ccc3[nH]c(NC(=O)c4ccccc4)nc3c2)cc1)Nc1cc(C(F)(F)F)ccc1F [GW709042A]	100	97	100	100	100	100	60	88	100	98
COc1ccc2[nH]c3c4[nH]c5ccc(OC)cc5c4c4c(c3c2c1)C(=O)NC4=O [GW296115X]	100	28	87	89	97	42	52	67	90	95
CCS(=O)(=O)c1ccc(OC)c(Nc2ncc(-c3cccc(OC)c3)o2)c1 [GW580509X]	91	11	100	100	100	100	100	100	92	86
C/C(Nc1ccc(S(N)(=O)=O)cc1)=C1/C(=O)Nc2ccccc21 [GW335962X]	100	93	100	87	91	83	74	83	90	87
CC1=C(C(=O)Nc2ccc3[nH]ncc3c2)C(c2ccc(Cl)c(Cl)c2)CC(=O)N1 (centres unmarked) [GSK299115A]	99	82	81	63	77	39	65	85	70	100
COc1cc(C)c(N(C)C(=O)CN(C)C)cc1Nc1nc(Nc2cccc(F)c2C(N)=O)c2cc[nH]c2n1 [GSK2219385]	100	92	100	100	78	89	88	63	81	100
Cl.O=C(O[C@H]1CN[C@H](C#Cc2cc3ncnc(Nc4ccc5c(cnn5Cc5ccccc5)c4)c3s2)C1)N1CCOCC1 [GSK200398A]	100	98	100	93	96	88	69	91	76	92
NS(=O)(=O)c1ccc(N/N=C2\C(=O)Nc3ccc(C(=O)NCc4ccncc4)cc32)cc1 [GW300657X]	100	51	100	100	83	100	81	100	74	90
NS(=O)(=O)c1ccc(N/N=C2\C(=O)Nc3ccc(Cl)cc32)cc1 [GW280670X]	98	81	100	100	100	100	97	100	100	100
O=C1Nc2ccc(C(=O)c3ccco3)cc2C1=Cc1cc(Cl)c(O)c(Cl)c1 [GW406108X]	95	65	100	100	100	83	63	90	49	27
COc1cccc(-n2ncc3c(N/N=C/c4ccncc4)ncnc32)c1 [GW784752X]	91	19	100	99	100	100	100	100	88	94
NS(=O)(=O)c1ccc(Nc2ncc(-c3ccccc3)o2)cc1 [GW572399X]	100	29	100	100	100	100	100	76	100	86
Cc1cc(O)cc(C)c1/C=C/c1cncc(C(N)=O)c1 [GW435821X]	100	84	100	100	74	100	65	99	100	93
CCc1ccc(Oc2nccc(-c3c(-c4ccc(F)cc4)ncn3C3CCNCC3)n2)cc1 [SB-242719]	100	100	36	31	89	94	91	81	98	77
COc1cc2ncn(-c3cc(O[C@H](C)c4ccccc4Cl)c(C(N)=O)s3)c2cc1OC [GSK237701A]	15	20	100	96	100	100	83	62	–	1.8
COc1ccccc1-c1cc(/C=C2\C(=O)Nc3ncc(Br)cc32)cc(Br)c1O [GW442130X]	100	100	95	100	100	100	36	74	95	100
CCn1c(-c2nonc2N)nc2c(C#CC(C)(C)O)nc(OCCNC)cc21.Cl [GSK949675]	100	78	21	16	100	9.3	100	0.7	100	100
CC1=C(C(=O)Nc2ccc3[nH]ncc3c2)C(c2ccc3ccccc3c2)CC(=O)N1 (centres unmarked) [GSK270822A]	100	83	64	68	90	45	76	87	73	100
COc1ccc(COc2ccc(Cc3cnc(N)nc3N)cc2OC)cc1 [GW632580X]	100	100	91	100	100	82	100	69	100	100
CC(C)COC(=O)c1ccc2c(c1)/C(=C/Nc1ccc(S(N)(=O)=O)cc1)C(=O)N2 [GW416981X]	100	65	100	100	100	100	71	86	100	59
COc1cc2ncnc(Nc3ccc4c(cnn4Cc4ccccc4)c3)c2cc1OC.Cl [GW282449A]	100	73	100	37	100	100	100	100	91	100
COc1cc(/C=N/Nc2ncnc3[nH]ncc23)ccc1O [GW578748X]	74	24	100	100	100	100	100	50	84	31
Nc1ncnc2occ(-c3ccc(NC(=O)Nc4cc(C(F)(F)F)ccc4F)cc3)c12 [GW770249X]	100	77	100	100	100	100	90	100	100	1.9
COC(=O)Nc1nc2ccc(Oc3ccc(NC(=O)Nc4cc(C(F)(F)F)ccc4F)cc3)cc2s1.Cl [GW693917A]	100	96	100	95	95	82	57	70	67	96
Cl.c1ccc(Cc2nc3ccc(Nc4ncnc5ccccc45)cc3[nH]2)cc1 [GR269666A]	100	71	100	100	100	92	100	100	80	100
COc1cc(C=NNc2ncnc3c2cnn3-c2ccccc2)ccc1O [GW513184X]	59	1.4	100	100	100	81	100	86	100	37
CN(C)c1cc2c(Nc3ccc4c(cnn4Cc4ccccc4)c3)ncnc2cn1 [GW282974X]	100	100	100	95	73	90	88	68	71	100
COc1cc(N2CCN(C(C)C)CC2)ccc1Nc1nc(Nc2ccc(F)cc2C(=O)NC[C@@H](O)CO)c2cc[nH]c2n1 [GSK1392956A]	100	94	100	100	100	100	100	99	6.3	100
O=C(Nc1n[nH]c2nc(-c3ccc(O)cc3)c(Br)cc12)C1CC1 [SB-725317]	100	91	100	100	100	89	100	31	100	83
NS(=O)(=O)c1ccc(N/N=C2\C(=O)Nc3ccc(-c4cnco4)cc32)cc1 [GW276655]	69	100	88	94	95	100	87	78	77	83
